# Experimental data: PubChem BioAssay (NCI)
# Compounds without any hit were thinned out: in the full panel of roughly 83,000, 20% have a hit.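 Cell lines were cultured in 96-well plates, exposed to a single compound concentration, and assessed for percent growth 48 hours later.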 A number with no mark means an inactive call. The source made the active and inactive calls. The calls were made as follows: active = growth percent below 10; inactive = the rest.
# What was measured:
# Assay in all cases: NCI-60 one-dose screen, 48 h (100 = growth as untreated, 0 = no growth, -100 = all killed)
# Conditions in all cases: 10 µM unless noted
# [1] = tested on: SK-MEL-2 melanoma
# [2] = tested on: EKVX NSCLC
# [3] = tested on: SN12C renal
# [4] = tested on: UO-31 renal
# [5] = tested on: TK-10 renal
# [6] = tested on: ACHN renal
# [7] = tested on: A498 renal
# [8] = tested on: CCRF-CEM leukemia
# [9] = tested on: MOLT-4 leukemia
SMILES,growth [1],growth [2],growth [3],growth [4],growth [5],growth [6],growth [7],growth [8],growth [9]
CCCCn1c(-c2cccc(OC)c2)nc2cc(OC)c(OC)cc2c1=O,101%,70.8%,98.1%,80.6%,215%,97.8%,110%,-22.6% (active),
Clc1ccc(OCc2nc(-c3ccccc3)n[nH]2)c(Cl)c1,103%,93.8%,96.6%,77.1%,122%,98%,104%,85.9%,
CN(C)C(=O)Nc1nc2cc(Cl)c(Cl)cc2[nH]1,-14.7% (active),57.7%,51%,20.4%,30.7%,52.6%,46.7%,10.3%,
COc1cc2ncnc(Oc3ccc(NC(=O)Nc4ccc(C5(C#N)CCCC5)cc4)c4ccccc34)c2cc1OC,80.9%,57.7%,21.3%,55.8%,24.1%,29.3%,82.4%,77.5%,60.9%
COc1ccc(C(=O)Cn2cnc3c(Nc4cc(C(=O)Nc5ccc(N6CCN(CCO)CC6)cc5)ccc4C)ncnc32)cc1,100%,99%,104%,87.6%,102%,103%,111%,105%,
Clc1ccc(CN2COc3c(ccc4cccnc34)C2)cc1Cl,11.8%,1.43% (active),19.4%,-55.4% (active),25.9%,4.57% (active),52.8%,-11.1% (active),
CC(C)CCC[C@@H](C)[C@H]1CC[C@H]2[C@@H]3CC=C4N(c5ccccc5)C(=O)CC[C@]4(C)[C@H]3CC[C@]12C,101%,96.7%,86.2%,91.7%,97.4%,105%,118%,92.2%,79.9%
O=C(O)c1ccccc1C(=O)c1ccc(I)cc1,91.2%,97.5%,104%,99.4%,95.6%,104%,115%,99.9%,94.3%
COc1ccc(/C=N/C2=NNC(C)(c3ccccc3O)N2C(Cc2c[nH]c3ccccc23)C(=O)O)cc1 (stereo not given),20.2%,27.5%,34.4%,32.1%,70.4%,46.5%,46.5%,19.7%,14.4%
Nc1nc(Cl)cc(NCc2ccc(CNc3cc(Cl)nc(N)n3)cc2)n1,74.1%,70.4%,106%,84.3%,124%,92.7%,73.7%,107%,70.7%
CCNc1cc(S(=O)(=O)O)ccc1C,100%,101%,99.8%,101%,101%,113%,102%,89.7%,92.3%
CC(C)(C)OC(=O)N1CCN(CCn2cc(C(F)(F)F)c3c(Cl)ncnc32)CC1,44.5%,101%,71.9%,-80.8% (active),115%,96.6%,103%,28.5%,23.4%
O=C(O)c1ccc2nc(-c3ccc(OCCCCCOc4ccc(-c5nc6ccc(C(=O)O)cc6[nH]5)cc4)cc3)[nH]c2c1,101%,113%,62.2%,90.5%,-2.6% (active),98.4%,53.6%,76.1%,87.7%
Cc1cccc(NCS(=O)(=O)O)c1,109%,98.7%,112%,93%,98.5%,107%,111%,102%,102%
Fc1cccc(F)c1C#Cc1ccc2cccnc2c1,84.4%,68.6%,88.3%,53.5%,88.4%,88.5%,99.7%,83.7%,71.6%
CCOC(=O)C1CSC(C)(C(=O)OCC)N1 (stereo not given),99.4%,94.7%,104%,95.6%,91.9%,110%,118%,103%,92.8%
Cc1nssc1=S,88.6%,96.5%,118%,87.9%,96.4%,109%,147%,92.2%,99.8%
CC(C(C(=O)N1CCCCC1)N1CCCCC1)N1CCCCC1 (stereo not given),111%,112%,102%,94.9%,101%,116%,119%,116%,79.8%
CN1C(=O)C2(SCC(C(=O)NCC(=O)OC(C)(C)C)N2C(=O)C2CCCCC2)c2ccccc21 (stereo not given),86.9%,96.6%,99.2%,84%,103%,99.8%,83.5%,96.3%,92.6%
Cc1cccc(NC(=O)CCc2ccc(N3C(N)=NC(N)=NC3(C)C)cc2)c1,59.9%,55.6%,30.3%,115%,82.5%,101%,95.2%,31.1%,50.5%
CC/C(=C(\CC)c1ccc(OCCN(CC)CC)cc1)c1ccc(OCCN(CC)CC)cc1,-8.16% (active),38%,68.6%,24.4%,48.6%,42.5%,43.4%,38.9%,42.6%
C=C1C(=O)O[C@H]2[C@H]1CC/C(COC(=O)c1ccc(Cl)nc1)=C\CC[C@@]1(C)O[C@@H]21,40.4%,10.2%,12.9%,-39% (active),-8.78% (active),-20.6% (active),87.2%,-32.1% (active),-28.6% (active)
COc1ccc(-c2cnc(-c3ccc(F)cc3)[nH]2)cc1,113%,90.7%,99%,84.5%,230%,105%,97.1%,-48.2% (active),54.7%
CN(C)c1ccc2cc(-c3nc4ccccc4s3)c(N)nc2c1,51.5%,67.7%,48.5%,51.8%,111%,102%,38.2%,6.43% (active),22.4%
S=c1[nH]nc(Cn2c3ccccc3c3ccncc32)o1,96.6%,106%,102%,97.3%,102%,98.3%,97.3%,84.6%,93.8%
COc1cc(NC(C)CCCN2C(=O)c3ccccc3C2=O)c2ncccc2c1OC (stereo not given),94.8%,69%,109%,59.4%,93.6%,97.9%,104%,-26.9% (active),-67.5% (active)
CC1(C)N=C(N)N=C(N)N1c1ccc(OCC(=O)Nc2ccccc2)c(Cl)c1,47.5%,48.9%,30.5%,104%,57.6%,103%,94.8%,28.8%,32%
CCC1S/C(=N\N=C(/C)c2ccco2)N(c2ccccc2)C1=O (stereo not given),112%,109%,141%,94.8%,79.4%,110%,160%,-58.4% (active),78.7%
C[C@H]1C=C(C[C@@H](O)CC#CC#CCCCCC[C@@H](O)[C@H]2CCC(=O)O2)C(=O)O1,118%,96.7%,105%,81.2%,115%,103%,107%,106%,114%
CC(C)(C)NC(C1=CC(C)(C)c2ccccc2C1=O)c1ccccc1 (stereo not given),-65.1% (active),-1.1% (active),-14.3% (active),-97.4% (active),-6.87% (active),-10.5% (active),45.1%,-5.2% (active),-47.4% (active)
